# Results reported in ChEMBL document CHEMBL3988442, “University of Dundee, Small-Polar-MMV Screening Library” (2021).
# Screen size: about 48,000 compounds; about 13,000 (27%) showed an effect of 50% or more. Some of the results follow.
# Test system: Wolbachia pipientis
# Experiment: Anti-Wolbachia Cell-Based Screen
# Format: functional
# Set-up: scale not given: in the data most compounds retested in dose-response had high values
# Conditions: 5 µM
row,SMILES,Percent Effect
1,Cc1nc(C)n(CC2CCCN2CC(=O)Nc2cc(C(C)C)no2)n1 (stereo not given),-1.165%
2,Cc1cc(C(=O)NCCN2CCC(C)CC2)nn1C(C)(C)C,102.5%
3,O=C(O)C(F)(F)F.O=C1CCCN1Cc1ncn2c1CN(C(=O)N1CCCC1)CCC2,106.2%
4,CNc1cc2c(nn1)CCN(C(=O)C1CCCc3ccccc31)C2 (stereo not given),-4.064%
5,CN(C)C(CNC(=O)c1ncoc1-c1ccccc1)c1ccsc1 (stereo not given),-4.122%
6,CN(CCCNC(=O)c1ccccc1OCC(N)=O)CC(F)(F)F,8.203%
7,NC(=O)CCn1ccc(NCc2cc(F)ccc2Br)n1,-14.37%
8,COCC(=O)N1CCC2(CCN(Cc3ccc(C)cc3)CC2)CC1.O=C(O)C(F)(F)F,-3.723%
9,O=C1CC(NCc2cnc(C3CCCCC3)nc2)CN1c1ccccc1 (stereo not given),-13.32%
10,Cc1nsc(NC(=O)N2CCC(C(C)(C)O)CC2)n1,-12.37%
11,CC(C)C1CN(C(=O)c2ccc3nccnc3c2)CCS1 (stereo not given),-6.684%
12,CC1(C)Cc2nc(C(C)(C)C)ncc2C(NC(=O)C2(N)CC2)C1 (stereo not given),76.58%
13,N[C@H]1CC[C@@H](CN2CCCn3nc(CNC(=O)C4CCC4)cc3C2)CC1,11.2%
14,Cc1nccn1C1CCCN(C(=O)c2cc3ccccc3[nH]2)C1 (stereo not given),-11.12%
15,CC(C(=O)N1CCn2cncc2C1)N1C[C@@H](C)O[C@@H](C)C1 (stereo not given in full),4.778%
16,Cn1cc(C[C@H]2[C@H](N3CCOCC3)CCN2C2CCOCC2)cn1.O=C(O)C(F)(F)F.O=C(O)C(F)(F)F,-4.511%
17,CS(=O)(=O)NCc1cn2c(n1)CN(Cc1cccnc1)CC2.O=C(O)C(F)(F)F.O=C(O)C(F)(F)F,116.6%
18,COc1ccc(S(=O)(=O)N2Cc3c(CN(C)C)nn(C)c3C2)cc1.O=C(O)C(F)(F)F,-0.8573%
19,NCc1cn(-c2ccccc2C(=O)NCc2ccccc2Cl)cn1,137.2%
20,COc1ccc2c(c1)CN(c1cc(N3CCCC3CO)ncn1)CC2 (stereo not given),-11.42%
21,CC(NCC1=Cc2cc(Cl)ccc2OC1)c1nnc2n1CCCC2 (stereo not given),8.386%
22,CCc1cc(N[C@H](C(N)=O)[C@@H](C)CC)n2nccc2n1,-8.924%
23,CC(Cn1cccn1)NCc1nc(-c2cccc(Cl)c2)no1 (stereo not given),-1.118%
24,O=C(CCc1cscn1)N1CCCC(n2ccnc2)C1 (stereo not given),-7.112%

row,SMILES,Percent Effect
1,CNC(=O)COc1ccccc1CNC1CCc2ncnn2C1 (stereo not given),-1.235%
2,CN1CCC(CCNC(=O)c2ccc(N(C)S(C)(=O)=O)cc2Cl)CC1,-5.905%
3,CC(=O)N1CCC(C(=O)NC(C)c2cccc(OC(F)F)c2)CC1 (stereo not given),11.71%
4,CCc1cc(N[C@H]2CCC[C@H]2O)n2nccc2n1,-17.41%
5,Cc1cccc(CN2CC[C@@H]3[C@@H](CO[C@H]3CNc3ncccn3)C2)n1.O=C(O)C(F)(F)F.O=C(O)C(F)(F)F.O=C(O)C(F)(F)F,100.3%
6,CC1CCN(S(=O)(=O)N2C[C@H](c3ccccc3)[C@@H](N)C2)CC1,-3.535%
7,CCn1nc(C)c(CN(CCCN(C)C)Cc2ccccn2)c1C,80.15%
8,Cc1n[nH]cc1C(=O)N1CCCC(c2cccc(-n3ccnc3)n2)C1 (stereo not given),117.2%
9,CC(C)CC(=O)N1CC(=O)c2sc(Nc3ccc(C#N)cc3)nc2C1,99.17%
10,O=C(Nc1ccc(OC(F)F)cc1)N1CCC(c2nnc[nH]2)CC1,-4.065%
11,Cc1cnn(C2CCCN(C(=O)c3ccn(C)c(=O)c3)C2)c1 (stereo not given),-5.065%
12,CC1(C(=O)N2CCOCC2)CN(Cc2cccnc2)CCO1 (stereo not given),65.44%
13,C=C(C)CN(CC)S(=O)(=O)c1cccc(F)c1C#N,-7.097%
14,Cc1nc(C)c(C(=O)N2CCc3nnc(C4CCCN4C)n3CC2)s1 (stereo not given),98.46%
15,COc1ccc(-c2cc(C3CCN(C(C)=O)CC3)ccn2)cc1,135.1%
16,CC(NCc1ccccn1)c1cc2c(cc1Br)OCCO2 (stereo not given),9.612%
17,CNC(=O)[C@H]1C[C@@H]2CN(C(=O)c3ccccn3)C[C@@H]2N1S(C)(=O)=O.O=C(O)C(F)(F)F,96.47%
18,CCc1ccc(CNC(=O)CCNS(=O)(=O)c2cn(C)c(C)n2)s1,-8.825%
19,Cc1ccc(C(=O)O)cc1-c1cccc2c1CCNC2,128.8%
20,CC(C)(C)Oc1ccncc1NCc1cscn1,-14.11%
21,Nc1nc2c(c(=O)[nH]1)CCN(C(=O)c1cccc3nccnc13)C2,6.132%
22,Cc1ccc(C(=O)NCC2CCN(C)c3ccccc32)c(=O)[nH]1 (stereo not given),-6.721%
23,Cc1nc(C2CCCN(C(=O)CO)C2)cc(N2CCOCC2)n1 (stereo not given),-8.444%
24,CN(Cc1cccnc1)C[C@H]1CC[C@@H](Cc2ccc3c(cnn3C)c2)O1,-1.235%

row,SMILES,Percent Effect
1,CN(Cc1ccncn1)C(=O)c1cccc(CCC(C)(C)O)c1,-19.37%
2,COc1ccc(C2=CCN(C(=O)C3CCS(=O)(=O)C3)CC2)cc1 (stereo not given),136.7%
3,Cc1ccc(S(=O)(=O)Cc2noc([C@@H]3C[C@@H](O)CN3)n2)cc1,5.528%
4,Cc1cc(N(C)C)nc(N2CCn3c(nnc3C(C)C)C2)n1,-5.2%
5,Cc1ccc(CN(C)C(=O)NCC(C)(C)NS(C)(=O)=O)s1,4.932%
6,Cc1ccc(-c2noc([C@@H]3Cc4nc[nH]c4CN3)n2)cc1,1.545%
7,CCc1ncc(CN2CCCN(CC3CC3)C(C(C)C)C2)cn1 (stereo not given),-1.309%
8,CC(CNS(=O)(=O)c1cccc(Cl)c1)N1CCN(C)CC1 (stereo not given),3.313%
9,Cn1c(Nc2cn[nH]c2)c(C#N)c(=O)n(C)c1=O,-4.688%
10,Cc1ccccc1C(=O)NC1CCN(Cc2ncc(C(C)(C)C)o2)CC1,19.24%
11,CCCS(=O)(=O)N1C[C@@H]2CC[C@H](C1)N(Cc1cscn1)C2=O,-56.87%
12,CN1CCN(Cc2ccccc2Oc2nccc3occc23)CC1,2.64%
13,CN(C)c1cncc(C2CCN(C(=O)CO)CC2)n1,-8.172%
14,CN(Cc1ccc(N(C)C)cc1)C(=O)NCc1nnc2n1CCC2,115.6%
15,O=C(Cc1ccon1)Nc1cncc(Br)c1O,-6.673%
16,CC(=O)N1C[C@@H](F)[C@@H](OCc2nc3ccccc3o2)C1,-12.47%
17,CN(Cc1ccco1)Cc1cncc2c1CCN(Cc1ccoc1)C2.Cl.Cl.Cl,96.91%
18,Cc1nc(C)n(CCCNc2ncnc(C)c2C)n1,-4.271%
19,Cc1ncc(C(=O)N2CCC(N3C[C@@H](C)O[C@@H](C)C3)CC2)c(=O)[nH]1,-16.5%
20,CC(=O)N1CCc2nc(N3CCCC3)nc(C)c2C1,96.78%
21,Cc1ccc2c(c1)c(CNC(=O)C1CC(=O)N(C3CCCC3)C1)nn2C (stereo not given),-26.6%
22,CCOCCNS(=O)(=O)c1cc(C)c2nc(O)cc(C)c2c1,93.93%
